# The supplement of paper PMC8007513
# Counter-ions that a name gives are not always drawn. ± gives the standard error. About 130 (10%) of roughly 1,300 compounds showed an effect of 50% or more. Only a selection was taken, and strong results are over-represented in it overall.
# Tested on: Trichoderma virens ATCC 9645
# Test: growth yield (OD600) with compound + IPBC relative to untreated control; higher = less growth inhibition
# Conditions: compound concentration: 100 uM, IPBC concentration: 200 ng/ml
# In short: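 Trichoderma virens ATCC 9645 spores, from potato dextrose agar plates grown for 7 days, were brought to 15,000 spores ml^−1 in potato dextrose broth and dispensed as 100 μl aliquots into 96-well plates. Each aliquot received library compounds at 100 μM final, with or without a biocide at 200 ng ml^−1, before growth at 30 °C and OD600 readings on a BioTek EL800 at 40 h and 72 h. Growth is expressed relative to the control containing neither agent and represents means of duplicate screens.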
Compound,growth yield (40 h),growth yield (72 h)
CC[C@@H]([C@H](C)O)n1ncn(-c2ccc(N3CCN(c4ccc(OC[C@@H]5CO[C@@](Cn6cncn6)(c6ccc(F)cc6F)C5)cc4)CC3)cc2)c1=O [Posaconazole] + CCCCNC(=O)OCC#CI [3-iodo-2-propynyl butylcarbamate (IPBC)],3.97 ± 1.4%,3.78 ± 1.7%
CCN1CC(CCN2CCOCC2)C(c2ccccc2)(c2ccccc2)C1=O (stereo not given) [Doxapram hydrochloride] + CCCCNC(=O)OCC#CI [3-iodo-2-propynyl butylcarbamate (IPBC)],88.6 ± 1.3%,91.14 ± 0.32%
CC(C)(C)NCC(O)c1ccc(O)c(CO)c1 (stereo not given) [Salbutamol] + CCCCNC(=O)OCC#CI [3-iodo-2-propynyl butylcarbamate (IPBC)],85.93 ± 0.16%,93 ± 0.94%
CCCCS(=O)(=O)N[C@@H](Cc1ccc(OCCCCC2CCNCC2)cc1)C(=O)O [Tirofiban hydrochloride] + CCCCNC(=O)OCC#CI [3-iodo-2-propynyl butylcarbamate (IPBC)],85.5 ± 1.9%,91.3 ± 0.94%
CN[C@@H]1C[C@@H](c2ccc(Cl)c(Cl)c2)c2ccccc21 [Indatraline hydrochloride] + CCCCNC(=O)OCC#CI [3-iodo-2-propynyl butylcarbamate (IPBC)],29.4 ± 4.9%,79.5 ± 1.7%
CC(=O)OC1CN2CCC1CC2 (stereo not given) [Aceclidine Hydrochloride] + CCCCNC(=O)OCC#CI [3-iodo-2-propynyl butylcarbamate (IPBC)],80.85 ± 0.79%,86.84 ± 0.21%
C#C[C@]1(O)CC[C@H]2[C@@H]3CCc4cc(OC)ccc4[C@H]3CC[C@@]21C [Ethynylestradiol 3-methyl ether] + CCCCNC(=O)OCC#CI [3-iodo-2-propynyl butylcarbamate (IPBC)],87 ± 16%,88.9 ± 12%
NC(=O)N1c2ccccc2CC(=O)c2ccccc21 [Oxcarbazepine] + CCCCNC(=O)OCC#CI [3-iodo-2-propynyl butylcarbamate (IPBC)],83.4 ± 2.4%,92.9 ± 1.9%
CCC(C)n1ncn(-c2ccc(N3CCN(c4ccc(OCC5COC(Cn6cncn6)(c6ccc(Cl)cc6Cl)O5)cc4)CC3)cc2)c1=O (stereo not given) [Itraconazole] + CCCCNC(=O)OCC#CI [3-iodo-2-propynyl butylcarbamate (IPBC)],14.3 ± 1.9%,11.3 ± 1.7%
OCc1cc(C(O)CNCCCCCCOCCCCc2ccccc2)ccc1O (stereo not given) [Salmeterol] + CCCCNC(=O)OCC#CI [3-iodo-2-propynyl butylcarbamate (IPBC)],34.9 ± 1.6%,75.1 ± 3.4%
CN[C@H]1CC[C@@H](c2ccc(Cl)c(Cl)c2)c2ccccc21 [Sertraline] + CCCCNC(=O)OCC#CI [3-iodo-2-propynyl butylcarbamate (IPBC)],30.8 ± 4.1%,82.5 ± 2%
C[C@]12Cc3c[nH]nc3C[C@@H]1CC[C@@H]1[C@@H]2CC[C@@]2(C)[C@H]1CC[C@]2(C)O [Stanozolol] + CCCCNC(=O)OCC#CI [3-iodo-2-propynyl butylcarbamate (IPBC)],91.02 ± 0.16%,95.9%
COc1cc([C@@H]2c3cc4c(cc3[C@H](O)[C@H]3COC(=O)[C@H]23)OCO4)cc(OC)c1OC [Podophyllotoxin] + CCCCNC(=O)OCC#CI [3-iodo-2-propynyl butylcarbamate (IPBC)],104 ± 6.3%,102 ± 4.5%
CC(C)c1cccc(C(C)C)c1O [Propofol] + CCCCNC(=O)OCC#CI [3-iodo-2-propynyl butylcarbamate (IPBC)],101 ± 2.9%,98.4 ± 1.3%
Cc1ccc(-c2ncc(Cl)cc2-c2ccc(S(C)(=O)=O)cc2)cn1 [Etoricoxib] + CCCCNC(=O)OCC#CI [3-iodo-2-propynyl butylcarbamate (IPBC)],88.79 ± 0.48%,91.14 ± 0.73%
CC(C)N1CCN(c2ccc(OCC3COC(Cn4cncn4)(c4ccc(Cl)cc4Cl)O3)cc2)CC1 (stereo not given) [Terconazole] + CCCCNC(=O)OCC#CI [3-iodo-2-propynyl butylcarbamate (IPBC)],69.9 ± 2.5%,87 ± 1.3%
CC(C)(CO)C(O)C(=O)NCCCO (stereo not given) [Panthenol (D)] + CCCCNC(=O)OCC#CI [3-iodo-2-propynyl butylcarbamate (IPBC)],87.2 ± 0.48%,90.09 ± 0.52%
C1N2CN3CN1CN(C2)C3 [Methenamine] + CCCCNC(=O)OCC#CI [3-iodo-2-propynyl butylcarbamate (IPBC)],89 ± 1.3%,93.13 ± 0.84%
CNS(=O)(=O)Cc1ccc2[nH]cc(CCN(C)C)c2c1 [Sumatriptan succinate] + CCCCNC(=O)OCC#CI [3-iodo-2-propynyl butylcarbamate (IPBC)],92 ± 11%,91.3 ± 7.7%
CN(C)CCCSC(=N)N [Dimaprit dihydrochloride] + CCCCNC(=O)OCC#CI [3-iodo-2-propynyl butylcarbamate (IPBC)],93.9 ± 6.5%,95.8 ± 4.3%

Compound,growth yield (40 h),growth yield (72 h)
Cc1c(N(C)CS(=O)(=O)O)c(=O)n(-c2ccccc2)n1C [Dipyrone] + CCCCNC(=O)OCC#CI [3-iodo-2-propynyl butylcarbamate (IPBC)],92.4 ± 6.7%,87.9 ± 5.2%
Oc1c(Cl)cc(Cl)c2cccnc12 [Chloroxine] + CCCCNC(=O)OCC#CI [3-iodo-2-propynyl butylcarbamate (IPBC)],1.27 ± 0.95%,1.89 ± 0.21%
CC(C(=O)O)c1ccc2c(c1)Cc1cccnc1O2 (stereo not given) [Pranoprofen] + CCCCNC(=O)OCC#CI [3-iodo-2-propynyl butylcarbamate (IPBC)],92 ± 8.7%,90.6 ± 3.8%
Nc1ccc(/N=N/c2ccccc2)c(N)n1 [Phenazopyridine hydrochloride] + CCCCNC(=O)OCC#CI [3-iodo-2-propynyl butylcarbamate (IPBC)],7.15 ± 0.48%,13.5 ± 1.8%
Cc1cn([C@H]2C=C[C@@H](CO)O2)c(=O)[nH]c1=O [Stavudine] + CCCCNC(=O)OCC#CI [3-iodo-2-propynyl butylcarbamate (IPBC)],98.5 ± 15%,97.6 ± 9.5%
CCCCC(CC)CN1CN(CC(CC)CCCC)CC(C)(N)C1 (stereo not given) [Hexetidine] + CCCCNC(=O)OCC#CI [3-iodo-2-propynyl butylcarbamate (IPBC)],28.6 ± 8.6%,91.1 ± 1.8%
Nc1ncn(C2OC(CO)C(O)C2O)c(=O)n1 (stereo not given) [Azacytidine-5] + CCCCNC(=O)OCC#CI [3-iodo-2-propynyl butylcarbamate (IPBC)],67.2 ± 3%,91.9 ± 1.1%
CC(=O)N1CCN(c2ccc(OCC3COC(Cn4ccnc4)(c4ccc(Cl)cc4Cl)O3)cc2)CC1 (stereo not given) [Ketoconazole] + CCCCNC(=O)OCC#CI [3-iodo-2-propynyl butylcarbamate (IPBC)],3.34 ± 0.48%,2.52 ± 0.42%
CC(=C(CCO)SSCC1CCCO1)N(C=O)Cc1cnc(C)nc1N (stereo in doubt) [Fursultiamine Hydrochloride] + CCCCNC(=O)OCC#CI [3-iodo-2-propynyl butylcarbamate (IPBC)],104 ± 4.3%,102 ± 3.2%
C[N+]1([O-])[C@@H]2C[C@@H](OC(=O)[C@H](CO)c3ccccc3)C[C@H]1[C@@H]1O[C@@H]12 (stereo not given in full) [Scopolamin-N-oxide hydrobromide] + CCCCNC(=O)OCC#CI [3-iodo-2-propynyl butylcarbamate (IPBC)],103 ± 2.2%,102 ± 1.1%
CC(C)(C)NC[C@H](O)c1ccc(O)c(CO)c1 [Levalbuterol hydrochloride] + CCCCNC(=O)OCC#CI [3-iodo-2-propynyl butylcarbamate (IPBC)],86.2 ± 2.4%,90.3 ± 2.6%
CCOC1O[C@H]([C@@H](COCc2ccccc2)OCc2ccccc2)[C@H](OCc2ccccc2)[C@H]1O (stereo not given in full) [Tribenoside] + CCCCNC(=O)OCC#CI [3-iodo-2-propynyl butylcarbamate (IPBC)],75.4 ± 2.1%,88.1 ± 1.1%
COC(c1ccccc1)(c1ccccc1)[C@H](Oc1nc(C)cc(C)n1)C(=O)O [Ambrisentan] + CCCCNC(=O)OCC#CI [3-iodo-2-propynyl butylcarbamate (IPBC)],89.3 ± 5.7%,93.9 ± 3.9%
Nc1c2ccccc2nc2ccccc12 [Aminacrine] + CCCCNC(=O)OCC#CI [3-iodo-2-propynyl butylcarbamate (IPBC)],85.5 ± 5.4%,96.3 ± 3.4%
CO[C@@]1(NC(=O)C(C(=O)O)c2ccc(O)cc2)C(=O)N2C(C(=O)O)=C(CSc3nnnn3C)CO[C@@H]21 (stereo not given in full) [Moxalactam disodium salt] + CCCCNC(=O)OCC#CI [3-iodo-2-propynyl butylcarbamate (IPBC)],97.1 ± 14%,96 ± 7.7%
CCn1cc(C(=O)O)c(=O)c2cc(F)c(N3CCNCC3)nc21 [Enoxacin] + CCCCNC(=O)OCC#CI [3-iodo-2-propynyl butylcarbamate (IPBC)],83.9 ± 1.6%,87 ± 1.5%
COc1ccnc(C[S+]([O-])c2nc3cc(OC(F)F)ccc3[nH]2)c1OC (stereo not given) [Pantoprazole sodium] + CCCCNC(=O)OCC#CI [3-iodo-2-propynyl butylcarbamate (IPBC)],73.5 ± 2.4%,98.9 ± 0.94%
CO[C@@]1(NC(=O)C2SC(=C(C(N)=O)C(=O)O)S2)C(=O)N2C(C(=O)O)=C(CSc3nnnn3C)CS[C@@H]21 (stereo not given in full) [Cefotetan] + CCCCNC(=O)OCC#CI [3-iodo-2-propynyl butylcarbamate (IPBC)],94.8 ± 2.4%,96.5 ± 1.9%
NS(=O)(=O)c1cc2c(cc1C(F)(F)F)NCNS2(=O)=O [Hydroflumethiazide] + CCCCNC(=O)OCC#CI [3-iodo-2-propynyl butylcarbamate (IPBC)],89.1 ± 1.1%,92.4 ± 0.73%
Oc1c(I)cc(Cl)c2cccnc12 [Clioquinol] + CCCCNC(=O)OCC#CI [3-iodo-2-propynyl butylcarbamate (IPBC)],11.4%,5.66 ± 0.21%
